This excerpt belongs to a sample that is enriched for hits.
PTHR1 agonist: qHTS for PTHR1 Agonists: Primary Screen. Parathyroid hormone/parathyroid hormone-related peptide receptor (Homo sapiens), Q03431. HEK293 GP2 PTHR1 cells, GloSensor cAMP luminescence, 1 h. Potency, µM (series often up to 115 µM), without a hit: at the top dose activation, actives largely listed as activators. 410,000 compounds, 0.075% hits. AID 743266, 2014; note: potency is the fitted concentration of half-maximal effect; nearly all actives have a fitted effect of over 55% in size
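HEK-293-derived GP2 cells expressing PTHR1 and a GloSensor cAMP reporter, 3,000/well, plated overnight, given luciferin plus IBMX (each 0.5 mM as added) for 1 h at 37 °C, then compound for 1 h at 37 °C. Luminescence was read after 15 min at room temperature.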
TSHR antagonist: Antagonists of the Thyroid Stimulating Hormone Receptor: HTS campaign. activity change, negative = inhibition, % at 11.5 µM. 330,000 compounds, 0.2% hits. AID 504810, 2011. TSHR-expressing cells, TSH-stimulated cAMP HTRF, 2 h; active compounds read low. Thyrotropin receptor (Homo sapiens), P16473;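 active = activity change below a set negative limit, meaning inhibition stronger than a set level, cut at about -70% in these data; inconclusive = activity change between two set negative limits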; note: % is set by controls: 0 for no effect and ±100 for the full control effect
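Read-out is FRET at 665 nm (cryptate excitation 337 nm) from a cryptate-tagged anti-cAMP antibody, competed by cell cAMP against cAMP-d2. Compounds are tested on freshly harvested TSHR cells challenged with 4nM TSH (EC80) for 2 hours at 37 deg C.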
RXFP1 antagonist: qHTS Assay for Antagonists of the Relaxin Receptor RXFP1 | 350,000 compounds, 0.59% hits | HEK293-RXFP1, relaxin-stimulated cAMP HTRF, 30 min; active compounds read low | Relaxin receptor 1 (Homo sapiens), Q9HBX9 | activity change, negative = inhibition, % at 57.5 µM;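 active = activity change of -60% or lower, but not beyond a set lower limit; inconclusive = change between -60% and -40%, or beyond the set limit; inactive = change above -40%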; note: % is set by controls: 0 for no effect and ±100 for the full control effect
RXFP1 agonist: qHTS Assay for Agonists of the Relaxin Receptor RXFP1; Relaxin receptor 1 (Homo sapiens), Q9HBX9; HEK293T-RXFP1 cAMP TR-FRET, 30 min; response scale: percent of porcine relaxin response, buffer zero; Potency, µM (doses to about 57.5 µM), inactives show top-dose activation, actives largely listed as activators; 370,000 compounds, 0.3% hits; note: potency is the fitted concentration of half-maximal effect; % is set by controls: 0 for no effect and ±100 for the full control effect; nearly all actives have a fitted effect of over 60% in size
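cAMP rise read by TR-FRET after 30 min, 37C compound exposure (up to 58 uM) in RXFP1-transfected HEK293 cells with Ro 20174 present. EC50 from Hill-equation fits, with 29 nM porcine relaxin as 100% and buffer as basal.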
HEK293 tox: qHTS of GLP-1 Receptor Inverse Agonists: Cytotox Screen. Potency, µM (series often up to 38.3 µM), for inactives: top-dose activity change, negative = inhibition, actives largely listed as inhibitors. HEK293 cAMP-luciferase reporter cells, luminescence, 24 h. 410,000 compounds, 0.13% hits;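 note: loss of luciferase light is scored as toxicity; potency is the fitted concentration of half-maximal effect; % is set by controls: 0 for no effect and ±100 for the full control effect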
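MLSMR compounds, 24 hr on cells at 37 deg C/5% CO2; luminescence after luciferase reagent (12 min RT). Inhibition counted as the undesired cytotoxic outcome.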
NPSR antag: qHTS Assay for Antagonists of the Neuropeptide S Receptor: cAMP Signal Transduction. Q6W5P4. CHO-NPSR cells, cAMP TR-FRET, antagonist mode. Potency, µM (highest dose often 38.3 µM), for the others: at the highest dose activity change, negative = inhibition, usual class: inhibitors. 220,000 compounds, 1% hits; note: potency is the fitted concentration of half-maximal effect; % is set by controls: 0 for no effect and ±100 for the full control effect; nearly all actives have a fitted effect of over 50% in size
Target sequence (Q6W5P4 whole entry, looked up): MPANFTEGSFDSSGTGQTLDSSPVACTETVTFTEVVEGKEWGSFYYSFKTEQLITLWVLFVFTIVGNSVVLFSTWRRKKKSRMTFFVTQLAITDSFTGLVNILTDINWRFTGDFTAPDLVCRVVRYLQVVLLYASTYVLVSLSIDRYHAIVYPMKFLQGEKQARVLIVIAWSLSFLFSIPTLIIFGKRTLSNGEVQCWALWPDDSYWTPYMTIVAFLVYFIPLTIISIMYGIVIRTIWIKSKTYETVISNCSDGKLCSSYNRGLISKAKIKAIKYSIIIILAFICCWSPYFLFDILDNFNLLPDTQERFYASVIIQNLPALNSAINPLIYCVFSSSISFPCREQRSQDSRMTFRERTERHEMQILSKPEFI
* marks the source's active call; other numbers are inactive results; i = inactive; u = inconclusive; x = no result given; ! = not active in a repeat; [ ] = dose if it differs, or a comment. Unless noted, calls come from the whole dose curve; as a rule, active = well fitted curve in the direction sought with a large enough effect; inconclusive = small, poorly fitted or top-dose-only effect, or another doubt; inactive = no such curve, though single readings can be large; an effect the other way counts as inactive or inconclusive.

SMILES	PTHR1 agonist	TSHR antagonist	RXFP1 antagonist	RXFP1 agonist	HEK293 tox	NPSR antag
Cc1cc2c(cc3c(SCc4ccc(Cl)cc4)nnc(C)n32)o1	-2%	x	-1	14µM*	-3%	x
O=C(/C=C\c1ccco1)Nc1nc(-c2ccc3ccccc3c2)cs1	-43%	u	-3	0%	13%	2%[46.1 µM]
N#Cc1nc(-c2ccccc2F)oc1NC1CCCCC1	-80%	-25	-60*	5%	-7%	u
NC(=O)C1=CN(C2OC(COP(=O)(O)OP(=O)(O)OC[C@H]3O[C@@H](n4cnc5c(N)ncnc54)[C@H](OP(=O)(O)O)[C@@H]3O)C(O)C2O)C=CC1 (stereo partly drawn)	x	-14	x	x	x	x
Fc1ccc(CNc2nc(-c3ccc(Cl)cc3)cc(C(F)(F)F)n2)cc1	-7%	x	x	-1%	2%	x
S=C(Nc1ccc(Cl)c(Cl)c1)NC1CCN(Cc2ccccc2)CC1	-25%[57.5 µM]	-9	-61*	0%	u	7%[46.1 µM]
CCOC(=O)c1cc(-c2ccccc2)n(-c2cccc(C(=O)Nc3cccc(SC)c3)c2)c1C	-37%	x	-21	1%	-6%	x
COc1cccc(-c2ccc3ncnc(NCc4cccc(F)c4)c3c2)c1	x	-27	x	1%	x	x
CCCn1nc(C(=O)Nc2nc(-c3ccccn3)cs2)c2ccccc2c1=O	-20%	1	-5	0%	5µM*	x
CCN(CC)C(=O)Cn1c(=O)n(-c2ccccc2)c(=O)c2sccc21	-16%	-81*	5	0%	-5%	9%
Clc1ccc2c(c1)Nc1ccccc1S2	x	x	-9	x	x	x
CCn1c(SCC(=O)Nc2ccc(OC)cc2)nc2c1c(=O)n(C)c(=O)n2C	u	5	4	30%	4%	x
CC(=O)OCC1=C(C(=O)O)N2C(=O)[C@@H](NC(=O)CSc3ccncc3)[C@H]2SC1	-8%	9	-92*!	2%	31%	-6%[46.1 µM]
COc1ccc(OC)c(NS(=O)(=O)c2ccc(N3CCCCS3(=O)=O)cc2)c1	-31%	x	1	-1%	-4%	x
C/C(=N\NC(=O)c1ccccc1)c1ccccc1Br	i	0	-7	4%	5µM*	3%
O=C(/C=C/C(Cl)(Cl)Cl)Nc1ccc(Cl)cc1	-28%	x	-73*	x	u	x
O=C(Cc1ccc(Cl)cc1)NN1C(=O)c2ccccc2C1=O	i	-4	-1	0%	-4%	8%
CCN(CC(=O)Nc1ccc(OC)cc1)C(=O)c1oc2c(Cl)cccc2c1C	i	-3	-100*	0%	-6%	x
O=C(Nc1ccc(Cl)cc1)Nc1nnc(-c2ccncc2)s1	-27%	-12	x	0%	2%	-19%
NC(=O)C1CCN(c2nc(-c3cccc(Br)c3)cs2)CC1	x	-7	x	x	x	x
O=C(CCCCCn1c(=S)[nH]c2ccc(N3CCOCC3)cc2c1=O)NCc1ccccc1Cl	-21%	0	-104*	u	-11%[7.66 µM]	-54%
CSc1nc(N)nc(SCC(=O)C23CC4CC(CC(C4)C2)C3)c1C#N	-40%[57.5 µM]	-36	-3	1%	5%	u
Cc1ccc2c(c1)c1c(n2CC(O)CNC2CCCC2)CCCC1 (stereo not drawn)	i	-5	-82*	0%	u	u
C(=N\Nc1nc2ccccc2[nH]1)/c1ccc2ncccc2c1	-65%	-8	-8	-4%	u	-31%
Cc1ccc(Nc2cc(C)nn2-c2nc(C)cc(C)n2)cc1	i	17	4	4%	u	0.79µM*
SMILES	PTHR1 agonist	TSHR antagonist	RXFP1 antagonist	RXFP1 agonist	HEK293 tox	NPSR antag
CCOc1ccc(CCn2c3c(c(=O)[nH]c2=O)C(NC(=O)c2cccc(F)c2)(C(F)(F)F)C(=O)N3)cc1OCC (stereo not drawn)	i	x	x	-1%	3%	x
CC1=C(C(=O)Nc2ccccc2)C(c2ccc(C)o2)n2c(s/c(=C\c3ccco3)c2=O)=N1 (stereo not drawn)	i	-10	-8	0%	-12%	13µM*
Cc1cccc2cc(CN(Cc3ccco3)C(c3nnnn3CCc3ccccc3)C(C)C)c(=O)[nH]c12 (stereo not drawn)	i	-5	-1	4%	-24%	13µM*
O=C(CSc1nc(C2CC2)nc2ccccc12)N1CCCCC1	-23%	7	16	-1%	-28%	x
CCC(C(=O)NCCCc1ccccc1)n1nc(C)c2c(C)n(-c3ccccc3)nc2c1=O (stereo not drawn)	-20%	0	-62*	0%	-6%	x
CCn1c(=O)c(C(=O)Nc2nc3ccccc3[nH]2)c(O)c2ccccc21	-38%	u	x	2%	12%	3.2µM*
O=C(NCCN1CCOCC1)c1ccc(Cl)c(Cl)c1	i	-9	11	2%	-3%	x
CCc1ccc(N2CCn3c2nc2c3c(=O)n(CCCc3ccccc3)c(=O)n2C)cc1	-12%	x	7	-2%	24%	x
COc1ccc(CNC(=O)c2cc(-c3ccncc3)nc3c(C)cc(C)cc23)cc1OC	-23%	-12	-7	3%	u	-25%
CN1CCN(N)CC1	x	x	11	x	x	x
CCOC(=O)CCc1ccc(NC(=O)/C=C/c2ccc([N+](=O)[O-])o2)cc1	-39%	x	-13	x	11µM*	x
Cc1cc(C(=O)COC(=O)c2ccc(NC(=O)CC#N)cc2)c(C)n1CC(F)(F)F	0%	x	-1	x	-14%	x
Cc1c(CCOC(=O)c2ccccc2)sc[n+]1CC(=O)c1ccc(Br)cc1	-20%	14	-2	5%	-9%	x
COc1ccc(NC(=O)C(C)N2Cc3ccccc3C2=O)cc1OC (stereo not drawn)	-9%	x	-13	4%	-8%	x
Brc1cc(Br)c2ncnc(N3CCCCC3)c2c1	-14%[57.5 µM]	12	29	25µM*	u	7.9µM*
CCN(Cc1ccccc1)S(=O)(=O)c1ccc2c(c1)NC(=O)CC(=O)N2	i	-4	0	1%	1%	-26%
NC(=S)NN=C1CCCCCCCCC1	-24%	x	-9	x	4.5µM*	x

Assay outcomes deposited in PubChem BioAssay by National Center for Advancing Translational Sciences (NCATS).
